High-throughput results (PubChem BioAssay)
In the library only some 5.2% were active in any assay of this set; here they are far more common.
A3G deaminase: APOBEC3G DNA deaminase inhibitors, primary screen, biochemical, fluorescence, single-stranded DNA substrate, uHTS; DNA dC->dU-editing enzyme APOBEC-3G (Homo sapiens), Q9HC16; recombinant A3G, ssDNA deamination FAM/TAMRA fluorescence; inhibition, % at 20 µM; 0.28% of 330,000 active; AID 493012, 2011;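 active = inhibition of at least 40% at 20 µM, with no more than 30% in the related APOBEC3A deaminase screen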;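 also: plate controls were DMSO wells with A3G for no effect and wells lacking A3G enzyme for full effect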
Target sequence (Q9HC16 whole entry, looked up): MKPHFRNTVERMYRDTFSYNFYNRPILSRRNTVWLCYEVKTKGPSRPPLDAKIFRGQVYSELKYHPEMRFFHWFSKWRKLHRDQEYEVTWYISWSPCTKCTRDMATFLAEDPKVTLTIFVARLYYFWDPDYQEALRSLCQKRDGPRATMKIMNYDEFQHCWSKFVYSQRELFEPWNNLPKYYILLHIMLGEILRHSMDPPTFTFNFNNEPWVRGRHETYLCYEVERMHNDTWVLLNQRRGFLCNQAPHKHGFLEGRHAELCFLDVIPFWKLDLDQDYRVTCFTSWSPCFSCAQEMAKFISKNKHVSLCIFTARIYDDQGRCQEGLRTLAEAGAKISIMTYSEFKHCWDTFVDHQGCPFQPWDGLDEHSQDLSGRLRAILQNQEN
PfM18AAP inh: PfM18AAP inhibitors, malaria aminopeptidase, primary screen, biochemical, QFRET, recombinant enzyme; H-Glu-NHMec fluorogenic cleavage; inhibition, % at 7.35 µM; 1.2% of 290,000 active; AID 1822, 2009;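 active = inhibition above the campaign mean inhibition over all tested compounds plus 3 SD, cut at about 28% in these data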;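 also: 0% = plate median of test compound wells and 100% = 2 mM ZnCl2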
Yeast superoxide: reduction of superoxide in aged yeast, primary screen, HTS | superoxide response (% of plate mean), % at 10 µM | 0.18% of 330,000 active | S. cerevisiae aged cells, superoxide DHE fluorescence; hits give low values;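 active = superoxide response under a set limit, about three screen SD below normal, cut at about 65% in these data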;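 also: yeast aged for seven days with compound at 30 °C before DHE staining; 100% = average MFI of all compound-treated wells on the plate with controls excluded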
ALR inh: inhibitors of human ALR sulfhydryl oxidase, primary screen, biochemical, H2O2 detection, HRP-luminol luminescence, single point; FAD-linked sulfhydryl oxidase ALR (Homo sapiens), P55789; purified ALR, DTT oxidation; inhibition, % (no concentration beside the values); 3.8% of 290,000 active;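 active = mean replicate inhibition above about 79%, with every replicate also reaching it, limit read from the data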
Target sequence (P55789 whole entry, looked up): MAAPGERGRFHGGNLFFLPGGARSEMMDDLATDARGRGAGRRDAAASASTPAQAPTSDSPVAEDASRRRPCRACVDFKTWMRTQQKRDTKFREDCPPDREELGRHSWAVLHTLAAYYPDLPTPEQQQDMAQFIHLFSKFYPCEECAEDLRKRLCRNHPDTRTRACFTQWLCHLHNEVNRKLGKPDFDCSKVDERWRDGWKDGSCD
APOBEC3A inh: APOBEC3A ssDNA deaminase inhibitors, primary screen, selectivity assay for APOBEC3G inhibitor project, biochemical, FAM/TAMRA oligo cleavage fluorescence; DNA dC->dU-editing enzyme APOBEC-3A (Homo sapiens), P31941; recombinant A3A, FAM/TAMRA ssDNA deamination fluorescence; inhibition, % at 20 µM; 0.41% of 330,000 active; AID 493011, 2011;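 active = at least 40% inhibition at 20 µM here, with at most 30% in a related deaminase screen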;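 also: plate controls were A3A with DMSO for no effect and wells lacking A3A enzyme for full effect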
CendR NRP1 mod: modulators of CendR peptide binding to NRP-1, primary screen, biochemical, fluorescence polarization, uHTS. Neuropilin-1 (Homo sapiens), O14786. FAM-RPARPAR peptide binding to NRP-1. inhibition, % at 25 µM. 0.85% of 360,000 active. AID 602438, 2012;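 active = inhibition or corrected inhibition above about 18%, plus a signal ratio from 0.5 to 1.5, limit read from the data, passing the limit was not always enough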
Numbers without * were called inactive; . = no result given.

SMILES | A3G deaminase | PfM18AAP inh | Yeast superoxide | ALR inh | APOBEC3A inh | CendR NRP1 mod
N#CC(C#N)=Cc1ccc(O)c(O)c1 | 0 | . | 86 | 98* | 1 | -29
O=C1c2cccc(N3CCNCC3)c2C2CCCCN12 (stereo unspecified) | . | . | . | . | . | 21*
c1ccc(CCN2CCC(N3CCN(c4ccccc4)CC3)CC2)cc1 | 3 | 3 | 100 | 99* | 1 | 2
CC[N+]12CCC(CC1)C(C(O)(c1ccccc1)c1ccccc1)C2 (stereo unspecified) | -5 | 1 | 98 | 6 | 0 | 11
CCC1(CCC(C)C)C(=O)NC(=O)N(c2ccccc2)C1=O (stereo unspecified) | . | . | . | . | . | -5
Brc1ccccc1CNCCc1ccc2c(c1)OCO2 | -3 | 0 | 101 | -7 | -1 | 3
FC(F)(F)c1ccc2c(c1)N(CCCN1CCN(CCCl)CC1)c1ccccc1S2 | -3 | -6 | 117 | 99* | -2 | -4
N#CC(C#N)=Cc1ccc(-c2ccccc2F)o1 | . | -12 | 83 | . | . | -36
COc1ccc(OC(=O)N(C)C)c(CN(C)C)c1 | 14 | -8 | 96 | -14 | 3 | 27*
CCOP(=O)(C#Cc1ccccc1)C(O)c1ccc(Br)cc1 (stereo unspecified) | -10 | -1 | 96 | -3 | -6 | 20
CCc1nc2ccccc2c(=O)n1-c1ccccc1OC | -5 | -7 | 98 | 8 | -1 | 5
Cc1oc(-c2cccs2)nc1CSCC(=O)N1CCC2(CC1)OCCO2 | -1 | -7 | 87 | 99* | 18 | 6
C=COCCn1c(C)c(C(C)=O)c2cc(O)ccc21 | -3 | 1 | 89 | . | 7 | 4
CC1CCCC(C)N1/N=C/c1c[nH]c2ccc(Br)cc12 (stereo unspecified) | -3 | 2 | 99 | 99* | 0 | -8
CCN(CC)C(=O)c1ccc2c(c1)C1C(Cl)C(Sc3ccccc3[N+](=O)[O-])CC1C(C(=O)O)N2 (stereo unspecified) | 34 | 24 | 90 | 97* | 16 | 46*
O=C(CNC(=O)c1ccc(Br)cc1)Nc1ccc(Br)cc1C(=O)c1ccccc1 | -1 | -3 | 106 | -3 | -4 | 0
CC(C)(C)NC(=S)N1Cc2ccccc2-n2nncc2C1 | . | . | . | . | . | 10
C[C@@H]1C2C[C@@]34COC(=O)C3=CC=C[C@H]4[C@@]13C[C@H](c1ccoc1)O[C@@H]3O2 | 4 | 3 | 102 | 11 | 1 | .
O=S(=O)(NC1CCCCCCC1)OCC(Cl)(Cl)Cl | -12 | 7 | 98 | -2 | -2 | 22*
O=[N+]([O-])c1cc2c(cc1CNCCc1ccc3c(c1)OCO3)OCO2 | -6 | 9 | 104 | -2 | -2 | 37*
CCC(=O)O[C@H]1CC[C@H]2[C@@H]3CCC4=CC(=O)CC[C@]4(C)[C@H]3CC[C@]12C | . | . | . | . | . | -2
Cc1ccc(CN2CCSc3ccc(C(=O)N4CCC5(CC4)OCCO5)cc32)cc1 | -7 | 2 | 98 | 80* | -5 | 4
CC1=C2CCC3C(CCC4=CC(=O)CCC43C)C2CC1 (stereo unspecified) | . | . | . | . | . | 2
C=CC1CN2CCC1CC2c1[nH]c2ccccc2c1CCO (stereo unspecified) | -7 | 0 | 94 | -1 | -3 | 3
CC/C(=N\Nc1ccccc1)c1c(O)n(-c2ccc(OC)cc2)c(=O)[nH]c1=O | -3 | 15 | 90 | 99* | 1 | 8
SMILES | A3G deaminase | PfM18AAP inh | Yeast superoxide | ALR inh | APOBEC3A inh | CendR NRP1 mod
C[N+](C)(C)Cc1ccccc1 | -2 | 3 | 108 | -2 | 1 | -9
C/C(O)=C(\C#N)C(=O)Nc1cc(Br)ccc1Br | 3 | . | 102 | 97* | 2 | -7
CCC(=Nc1cc(OC)ccc1OC)c1c(O)[nH]c(=O)[nH]c1=O | -2 | 29* | 104 | -12 | -1 | -7
CC1(C)CN=C(Nc2ccc(F)c(F)c2)S1 | -7 | 2 | 103 | -4 | -1 | 9
O=c1[nH]c(=O)n(CCC2=CCCCC2)c(O)c1/C=N/Nc1ccccc1 | 22 | -1 | 98 | 98* | 1 | -19
O=c1[nH]c(=S)[nH]c(O)c1N=Nc1ccc(S(=O)(=O)N2CCOCC2)cc1 | -3 | 12 | 106 | 95* | 6 | -5
COc1ccc(-n2c(=S)[nH]c3ccc(C)cc3c2=O)cc1 | . | . | . | . | . | 12
O=C(CSC1c2ccccc2-c2ccccc21)N/N=C/c1ccccc1O | -1 | 14 | 88 | 98* | 4 | 4
CS(=O)(=O)c1ccc(C2=C(CNC(=O)c3cccs3)[C@H]3CC[C@@H](C2)N3Cc2ccccc2)cc1 | . | . | . | . | . | -13
O=C1NC(=O)C(=Cc2coc3ccccc3c2=O)C(=O)N1 | -4 | 8 | 87 | 14 | 0 | -20
Cc1[nH]c2ccccc2c1CCN | -5 | -5 | 96 | 16 | -3 | -8
Cc1cccc(N2C(=O)NC(=O)/C(=C\c3ccc4c(c3)CCCN4Cc3ccccc3)C2=O)c1 | -1 | 3 | 96 | 1 | 1 | 79
CNC(=O)Oc1cccc(-c2cn3cc(OC(=O)NC)ccc3n2)c1 | . | 31* | 84 | 32 | . | -7
Cc1ccc(CN2CCN(CC(=O)N3CCC4(CC3)OCCO4)C2=O)cc1 | -7 | -5 | 96 | 19 | -7 | -5
COc1ccccc1OCC(=O)N1CCCC(N2CCN(c3ccc(F)cc3)CC2)C1 (stereo unspecified) | -6 | -2 | 105 | 95* | -1 | 2
COc1ccc(/C=C2\C(=O)NC(=O)N(CCC3=CCCCC3)C2=O)c(OC)c1 | -5 | 16 | 117 | 20 | 3 | -10
COC(=O)C1=C(c2cc3ccccc3s2)C[C@@H]2CC[C@H]1N2C | -9 | . | 95 | -4 | 2 | 22*
CCC(=Nc1ccc(OC)cc1OC)c1c(O)[nH]c(=O)[nH]c1=O | -3 | -22 | 95 | -38 | -2 | 0
Cc1[nH]c2ccccc2c1/C=N/O | -5 | -8 | 86 | 96* | -3 | 0
Fc1ccc(CN2CCN(c3ccc(Cl)cc3)CC2)cc1 | 0 | 1 | 82 | 5 | -1 | 7
CCC(C)N1C(=O)/C(=C/c2ccc3c(c2)CCN3CCCCl)C(=O)NC1=S (stereo unspecified) | . | 1 | 98 | 98* | . | -79
CC1CC(C)CC(C)C(O)C(C#N)=CC=CCC(C2CCCC2C(=O)O)OC(=O)CC(O)C(C)C1 (stereo unspecified) | . | . | . | . | . | 3
